The values below come from PubChem BioAssay.

The source made the active and inactive calls.

One test has as its target Albumin (Bos taurus) (UniProt P02769). Description: bovine serum albumin binders on microarray, profiling panel, artefact control for SMM control protein annotation, biochemical, small-molecule microarray, Alexa647 label, 635/667 nm fluorescence (AID 1118).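 Note: score merges 667 nm emission intensity and signal-to-noise per printed compound spot.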 The following applies: BSA-A647 binding, fluorescence 635 nm, higher = more signal.
The nature of test [1]: small-molecule microarray binders of probe aXIP, primary screen, biochemical, NeuroSMM set, 635/667 nm fluorescence (AID 1119).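 Note: probe is the protein aXip251-270 applied at 1 µg/mL to compound-printed slides; binding of probe to printed compounds measured as 667 nm fluorescence plus signal to noise.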 The following applies: higher = more signal, called active from +8 up or from −8 down.
Test [2] in a line: small-molecule binders of probe aNOTCH3, primary screen, biochemical, small-molecule microarray, 635/667 nm fluorescence (AID 1120).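 Note: probe is a biotin-tagged antibody raised against NOTCH3 rather than NOTCH3 protein; score merges spot fluorescence near 667 nm with spot signal to noise.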 The conditions noted are these: higher = more signal.
A short description of test [3]: small-molecule binders of probe aNOTCH2, primary screen, biochemical, small-molecule microarray, 635/667 nm fluorescence (AID 1121).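 Note: score merges feature fluorescence read at 667 nm with its signal to noise.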 The conditions noted are these: higher = more signal.
Test [4] concerns the target Carbonic anhydrase 2 (Homo sapiens) (UniProt P00918). Description: CAII small-molecule binders, profiling panel, biochemical, small-molecule microarray, Alexa647-labelled CAII (AID 1122). The conditions noted are these: CAII-A647 binding fluorescence, higher = more signal.
Test [5] is described as follows: COS7 lysate on small-molecule microarray, probe aHis, 635 nm (AID 1123).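 Note: z-score combines 667nm fluorescence intensity with signal-to-noise per printed compound spot.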 The conditions noted are these: COS7 cell lysate, fluorescence, higher = more signal.
The nature of test [6]: compound binding in COS7 lysate, probe aLAP1, primary screen, cell lysate, small-molecule microarray (AID 1124).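 Note: lysate comes from COS7 cells expressing LAP1 and is applied at 0.3 µg/mL; score merges spot fluorescence near 667 nm with signal-to-noise over triplicate slides.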 The following applies: probe aLAP1, fluorescence, higher = more signal.
A further test concerns Sam68 (KHDRBS1). Description: Sam68 small-molecule binders, primary screen, biochemical, small-molecule microarray, 635 nm fluorescence (AID 1125).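 Note: score merges 667 nm channel intensity with signal to noise over triplicate slides.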 The conditions noted are these: small-molecule microarray binding, higher = more signal.
The subject of test [7] is Chordin-like protein 2 (CHRDL2). Description: CHRDL2 small-molecule binders, primary screen, biochemical, small-molecule microarray, 635 nm fluorescence (AID 1126).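 Note: printed compound slides probed with Chrdl2 protein at 4 µg/mL for 1 h at 4 C; score merges 667 nm emission intensity with signal to noise over three replicate slides.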 The conditions noted are these: small-molecule microarray binding, fluorescence 635 nm; higher = more signal.
Test [8] concerns the target Concanavalin-A (Canavalia ensiformis) (UniProt P02866). Description: ConA small-molecule binders, primary screen, artefact control for SMM control protein annotation, biochemical, small-molecule microarray, Alexa647 label, 635 nm (AID 1127).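 Note: z combines 667 nm emission intensity with signal-to-noise across three replicate slides.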 The following applies: ConA-A647 binding fluorescence, higher = more signal.

Albumin (Bos taurus), sequence (P02769 whole entry, looked up): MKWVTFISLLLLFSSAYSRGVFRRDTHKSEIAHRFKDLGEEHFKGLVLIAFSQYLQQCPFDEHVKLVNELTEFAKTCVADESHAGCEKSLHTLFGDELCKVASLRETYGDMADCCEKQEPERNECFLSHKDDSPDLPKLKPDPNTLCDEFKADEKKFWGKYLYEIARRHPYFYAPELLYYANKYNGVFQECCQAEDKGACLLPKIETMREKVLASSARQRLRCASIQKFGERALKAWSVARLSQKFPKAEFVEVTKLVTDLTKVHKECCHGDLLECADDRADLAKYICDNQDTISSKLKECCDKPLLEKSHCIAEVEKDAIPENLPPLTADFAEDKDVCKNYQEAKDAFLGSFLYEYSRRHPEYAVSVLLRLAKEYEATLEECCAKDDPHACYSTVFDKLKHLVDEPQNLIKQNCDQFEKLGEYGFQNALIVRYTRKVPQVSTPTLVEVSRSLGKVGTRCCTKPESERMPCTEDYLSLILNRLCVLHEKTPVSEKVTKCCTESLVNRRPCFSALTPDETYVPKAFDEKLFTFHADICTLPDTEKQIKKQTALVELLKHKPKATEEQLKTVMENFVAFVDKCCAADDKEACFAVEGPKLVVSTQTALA
Concanavalin-A (Canavalia ensiformis), sequence (P02866 whole entry, looked up): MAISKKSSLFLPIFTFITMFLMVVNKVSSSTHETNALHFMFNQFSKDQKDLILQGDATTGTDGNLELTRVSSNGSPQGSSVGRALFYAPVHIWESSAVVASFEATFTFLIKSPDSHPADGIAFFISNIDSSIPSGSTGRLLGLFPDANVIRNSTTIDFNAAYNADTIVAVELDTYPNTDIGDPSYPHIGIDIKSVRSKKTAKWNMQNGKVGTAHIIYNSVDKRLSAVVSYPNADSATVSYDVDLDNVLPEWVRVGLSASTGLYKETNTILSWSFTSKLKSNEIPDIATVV

As for `CN1C(=O)C2C=CC(C(O)Cc3ccccc3)N(Nc3ccccc3)C2C1=O` (stereo not given), the composite z-score with Albumin (Bos taurus) is 0.554; in test [2] it was -0.0311; in test [3] it was -0.0196; in test [4], 0.589; in [5], 3.06; in [6], -0.333. In addition, the composite z-score with Sam68 (KHDRBS1) was -0.0158; in test [7], -0.513; in test [8], 0.672. The composite Z-score in [1] was -0.193 (inactive).
On to `CN1C(=O)C2C=CC(C(O)c3ccc(-c4ccccc4)s3)N(N(c3ccccc3)c3ccccc3)C2C1=O` (stereo not given), for which the composite z-score is 0.828 in the test with Albumin (Bos taurus); -0.0865 in test [2]; -0.134 in test [3]; 0.365 in [4]; 1.69 in [5]; -0.149 in [6]. Further, the composite z-score in the test on Sam68 (KHDRBS1) is 0.749; in test [7], 0.414; in test [8], 1.08. Further, the composite Z-score in test [1] was 0.81 (inactive).
As to `COCCOC(=O)N1C(=O)[C@@]2(c3cc(C#CCNC(N)=O)ccc31)[C@H](C(=O)NC[C@H](O)c1ccccc1)[C@H]1C(=O)O[C@H](c3ccccc3)[C@H](c3ccccc3)N1[C@@H]2c1ccccc1OCCO`, the composite z-score with Albumin (Bos taurus) came to 0.509; in [2], 0.411; in test [3], 0.0156; in test [4] it was 0.296; in test [5], 1.28; in [6] it was 0.854. Moreover, the composite z-score with Sam68 (KHDRBS1) stood at 1.28; in [7], 0.209; in test [8], 1.01. Further, the composite Z-score in test [1] is 0.529 (inactive).
With `COCCOC(=O)N1C(=O)[C@@]2(c3cc(C#Cc4ccc(OC)cc4)ccc31)[C@H](c1ccc(O)cc1)N1[C@H](c3ccccc3)[C@H](c3ccccc3)OC(=O)[C@H]1[C@@H]2C(=O)NC[C@H](O)c1ccccc1`, the composite z-score was 0.298 with Albumin (Bos taurus); 0.385 in [2]; -0.0878 in [3]; 0.317 in test [4]; 1.04 in test [5]; 0.693 in test [6]. The composite z-score is 1.29 in the test on Sam68 (KHDRBS1), 0.374 in [7] and 1.17 in test [8]. The composite Z-score in [1] is 0.434 (inactive).
As to `COc1ccc([Si](C)(C)[C@@H]2[C@@H](CC(=O)N3Cc4ccccc4C[C@H]3CO)O[C@]3(C(=O)N(C)c4c(Br)cc(C)cc43)[C@H]2C)cc1`, the composite z-score is 0.494 with Albumin (Bos taurus); 0.0562 in [2]; -0.164 in [3]; 0.574 in test [4]; 0.498 in [5]; 0.172 in [6]. The composite z-score in the test with Sam68 (KHDRBS1) stood at 1.31; in [7] it was 1.11; in test [8] it was 1.13. Further, the composite Z-score in test [1] is 0.136 (inactive).
For `CC[C@@H]1C=C(C(=O)O)[C@H](c2ccco2)N1S(=O)(=O)c1ccc(C)cc1`, the composite z-score in the test with Albumin (Bos taurus) was -0.179; in [2], -0.128; in test [3], -0.108; in test [4] it was 0.689; in test [5] it was 0.059; in [6] it was 0.591. The composite z-score in the test on Sam68 (KHDRBS1) was 0.125; in test [7], 0.209; in [8] it was -1.29. Also, in [1], the composite Z-score is 0.33 (inactive).
Turning to `CC(C)N1C(=O)c2ccccc2[C@](C)(C(=O)NCc2ccccc2)[C@@H]1c1ccc(CO)cc1`, the composite z-score with Albumin (Bos taurus) was 0.182; in test [2], -0.245; in [3] it was -0.0323; in test [4], 0.703; in [5], -0.129; in test [6] it was 0.967. The figures for the composite z-score (with Sam68 (KHDRBS1); in test [7]; in test [8]) were -0.484, -0.798 and -0.866, respectively. Further, in test [1], the composite Z-score is 1.32 (inactive).
For the compound `COC(=O)[C@@]1(Cc2ccc(F)cc2)[C@H]2c3cc(C(=O)N(C)C)n(Cc4ccc(S(C)(=O)=O)cc4)c3C[C@H]2CN1C(=O)c1ccccc1`, the composite z-score was 0.653 with Albumin (Bos taurus); -0.142 in test [2]; 0.151 in test [3]; 0.747 in [4]; 3.39 in test [5]; 1.04 in [6]. The figures for the composite z-score (in the test on Sam68 (KHDRBS1); in [7]; in test [8]) were -0.181, -0.0016 and 0.518, respectively. The composite Z-score in [1] was 0.542 (inactive).
`COC(=O)[C@@]1(Cc2ccc(OC)cc2)[C@H]2c3cc(C(=O)N4CCCC4)n(Cc4ccc(OC)c(OC)c4)c3C[C@H]2CN1C(=O)c1ccccc1`: the composite z-score is 1.08 with Albumin (Bos taurus); 1.28 in [2]; 0.852 in test [3]; 0.592 in test [4]; 2.74 in test [5]; 0.601 in [6]. Also, the results for the composite z-score (with Sam68 (KHDRBS1); in [7]; in test [8]) were 1.3, 0.206 and 1.14, respectively. Besides, in test [1], the composite Z-score was 0.983 (inactive).
Turning to `O=C1C2C=CC(C(O)c3ccc(F)cc3)N(Nc3ccccc3F)C2C(=O)N1c1ccccc1` (stereo not given), the composite z-score in the test with Albumin (Bos taurus) was 0.983; in [2], 0.323; in [3], -0.0194; in [4] it was 0.823; in [5], 3.13; in test [6], -0.0953. The values for the composite z-score (in the test on Sam68 (KHDRBS1); in test [7]; in test [8]) were 1.13, -0.868 and 0.493, respectively. For the same compound, in [1], the composite Z-score was 0.482 (inactive).
`COc1ccc([Si](C)(C)[C@H]2[C@H](CC(=O)N3CCC[C@H]3CO)O[C@@]3(C(=O)N(Cc4cccc(N5C(=O)c6cccc7cccc5c67)c4)c4ccccc43)[C@@H]2C)cc1`: the composite z-score with Albumin (Bos taurus) was 0.416; in test [2], 0.143; in test [3], -0.0745; in test [4] it was 0.346; in test [5] it was 1.53; in test [6], 0.0595. In addition, the composite z-score in the test with Sam68 (KHDRBS1) was found to be 1.04; in [7] it was 0.956; in [8] it was 1.1. The composite Z-score in [1] is 0.488 (inactive).
As for `CCCCCN1CC=CC23O[C@@H]4/C=C\CCCOC(=O)C4[C@H]2C(=O)N(CCCO)[C@@H]3C1=O` (stereo not given in full), the composite z-score with Albumin (Bos taurus) is 0.433; in test [2] it was -0.095; in [3], -0.104; in test [4], 0.689; in [5], 1.82; in [6], 1.04. Besides, the composite z-score is 0.798 in the test on Sam68 (KHDRBS1), -0.343 in test [7] and 0.256 in test [8]. The composite Z-score in test [1] was -0.0981 (inactive).
With `COCCOC(=O)N1C(=O)[C@@]2(c3cc(C#CCCO)ccc31)[C@H](C(=O)Nc1nc3ccccc3s1)[C@H]1C(=O)O[C@H](c3ccccc3)[C@H](c3ccccc3)N1[C@@H]2c1ccc(OCCO)cc1`, the composite z-score in the test with Albumin (Bos taurus) was 0.72; in test [2], 0.286; in test [3], -0.0028; in test [4], 0.295; in test [5], 0.793; in test [6], 0.225. Further, the composite z-score in the test on Sam68 (KHDRBS1) was 1.28; in test [7] it was 0.387; in test [8], 1.07. The composite Z-score in test [1] is -1.03 (inactive).
